From PubChem BioAssay
Rows were chosen to be rich in hits. Some 2.1% of all compounds tested hit in one or more screens of this group.
GSIS activator – GLuc luminescence reporter in INS-1E cells, primary screen for activators of glucose-dependent secretion of insulin; activation, % at 16.6 µM; 370,000 tested, 0.61% active; INS-1E GLuc reporter insulin secretion, 2-3 h; AID 743287, 2014;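 active means lowest replicate activation of at least 40%, so every replicate reaches that level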;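 further: 0% = median of neutral control wells and 100% = median of IBMX positive control wells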
Env fusion inh – inhibitors of HIV-1 Env-driven cell-cell fusion, primary screen, HeLa-JRFL effector, CEM21 target cells, luciferase | inhibition, % at 12.3 µM | 360,000 tested, 1.1% active;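 active means mean replicate inhibition score of at least 50 and every replicate individually at or above 50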;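 further: 0% = plate neutral controls and 100% = maraviroc near 300 nM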
AF4-AF9 inh – inhibitors of AF4 peptide binding to AF9, primary screen, biochemical, AlphaScreen, biotin-AF4 peptide, FLAG-AF9, single point. Protein AF-9 (Homo sapiens), P42568. inhibition, % at 10 µM. 350,000 tested, 0.47% active;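 active means every replicate reaching a set inhibition limit, whatever the replicate mean, cut at about 25% in these data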;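 further: 0% = plate neutral control median and 100% = total signal loss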
PGC1a acetyl inh – inhibitors of PGC1a acetylation signal, primary screen, cell-based, U2OS, AlphaScreen, inhibitor mode | AlphaScreen anti-acetyl-lysine; with virally co-expressed GCN5 acetyltransferase | inhibition, % at 15.6 µM | 350,000 tested, 0.17% active | AID 651687, 2012;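 active means every replicate shows inhibition of at least 40%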;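 further: 0% = neutral control wells and 100% = positive control wells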
NSD2 inh – NSD2 histone methyltransferase inhibitors, primary screen, biochemical, AlphaScreen, single concentration, set 2 | NSD2 peptide methylation, 120 min | Histone-lysine N-methyltransferase NSD2 (Homo sapiens), O96028 | AID 743445, 2014 | inhibition, % at 12.5 µM | 310,000 tested, 0.54% active; in the data active means inhibition above about 50%
* marks the source's active call; other numbers are inactive results; ? = inconclusive; nt = no result shown; ! = not confirmed by another sample; [ ] = dose if it differs, or a comment.

SMILES	GSIS activator	Env fusion inh	AF4-AF9 inh	PGC1a acetyl inh	NSD2 inh
COc1ccc(NC(=O)Nc2ccc3c(c2)C(=O)N([C@H](C)CO)C[C@H](C)[C@H](CN(C)CC2CC2)OCCCC[C@H](C)O3)cc1	10	64*[16.7 µM]	?	17	nt
O=C(O)CC1S/C(=N/N=C/c2ccc(Br)cc2)N(c2ccccc2)C1=O (stereo not given)	6	12	0	75*	0
Cc1cccc(C(=O)Nc2cccc(-c3ccc4nncn4n3)c2)c1	8	20	-9	2	-3
Cc1cc(C)n(CC(=O)n2c(C)c(C)c3ccccc32)n1	nt	nt	nt	-2	28
COc1ccccc1CN1C[C@@H]2C[C@@H](C3=Cc4cc(Cl)ccc4OC3)N3CCC[C@@]23C1=O	-9	67*	4	nt	0
Cc1ccc(N(NC(=O)C(O)(c2ccccc2)c2ccccc2)C(=O)CCl)cc1	82*	70*	nt	nt	0
CC(Oc1ccc(Br)cc1)C(=O)Nc1cc(Cl)ccc1N1CCN(C)CC1 (stereo not given)	-20	0	-40	nt	1
COc1ccc(OC)c(NC(=S)NCCSc2ccc(C)cc2)c1	-10	1	14	nt	4
CCOC(=O)N1CCN(C(=O)CSc2ccc(C(F)(F)F)cc2[N+](=O)[O-])CC1	-2	0	3	-2	4
C[C@@H]1CN([C@@H](C)CO)C(=O)c2c(c3ccccc3n2C)-c2ccccc2CO[C@@H]1CN(C)Cc1cccc(O)c1	-20	nt	10	-7	nt
COc1ccc(NC(=O)c2cc(CC(C)C)nc3ccccc23)cc1	nt	78*	3	-13	-1
CCCn1c(SCC(=O)Nc2cc(Cl)ccc2Cl)n[nH]c1=O	nt	-79	0	-6	-7
Cc1nn(S(=O)(=O)c2cccs2)c(C)c1Sc1ccc([N+](=O)[O-])cc1	4	97*	nt	-6	6
CN1CCN(C(=O)c2cccc(-c3cnc4cnc(-c5ccccc5Oc5ccccc5)cn34)c2)CC1	42*	0	23	nt	nt
CCCc1cc(=O)oc2cc(C)cc(OCC(=O)Nc3ccccn3)c12	17	0	-4	-1	-2
COc1cccc(CC(O)CC2c3c(cc4c(c3OC)OCO4)CCN2C)c1 (stereo not given)	-3	12	3	-8	0
Cc1cc(=O)oc2cc(Oc3ccc([N+](=O)[O-])cc3C(F)(F)F)ccc12	nt	22	nt	-5	nt
C[C@H]1CCCCO[C@@H](CN(C)Cc2ccc(C(F)(F)F)cc2)[C@@H](C)CN([C@@H](C)CO)C(=O)c2cc(NS(C)(=O)=O)ccc2O1	-2	55*[16.7 µM]	nt	-2	nt
CCCc1cc(=O)oc2cc(C)cc(OCC(=O)Nc3ccc(S(N)(=O)=O)cc3)c12	139*	7	-1	-9	-1
O=C(CNCc1cccs1)Nc1ccc(S(=O)(=O)N2CCCCC2)cc1	-1	26	0	-2	-1
O=C(Cc1c(F)cccc1Cl)Nc1nccs1	-2	3	1	10	0
Nc1c2c(nc3ccccc13)N(c1ccccc1)CC2	nt	nt	nt	-27	-1
COc1cc(N)c(Cl)cc1NC(=O)c1ccccc1	nt	-44	nt	-17	20
COCC(=O)Nc1ccc2c(c1)C(=O)N(C)C[C@@H](OC)[C@@H](C)CN(C)[C@H](C)CO2	2	60*[16.7 µM]	1	-3	nt
COc1ccc(O)c(C(=O)c2cc(C#N)c(=O)n(-c3ccc(Cl)cc3)c2)c1	4	-15	29*	nt	3
SMILES	GSIS activator	Env fusion inh	AF4-AF9 inh	PGC1a acetyl inh	NSD2 inh
CCOc1ccc(OCC)c(S(=O)(=O)n2cnc(C)c2)c1	1	-3	1	-7	-5
O=C1NN(c2ccccc2)C(=O)/C1=C/c1ccc(-c2ccc(Cl)c(C(=O)O)c2)o1	-2	10	1	nt	24
COc1ccc(C(C(=O)NC2CCCC2)n2c(Cc3cc(F)cc(F)c3)nc3ccccc32)cc1 (stereo not given)	-25	33	nt	nt	-1
O=C(COc1ccc2ccc(=O)oc2c1)Nc1ccc(N2CCCCC2)cc1	13	2	47*	-7	19
Cc1cc(Cl)ccc1OCC(=O)N1CCCCC1	nt	nt	nt	10	2
NC(=O)C1CCN(C2=C(NS(=O)(=O)c3ccc(Br)cc3)C(=O)c3ccccc3C2=O)CC1	11	-5	32*	-2	52*
CCOC(=O)N1CCC(n2c(SCC(=O)N3CCC(C)CC3)nc3ccccc3c2=O)CC1	nt	54*	nt	nt	0
CC(C)CCC(O)(CCC(C)C)C(=O)NN1CCCCC1	49*	-6	nt	nt	-2
Cc1c(C(=O)N(C)C)c2ccc(Cl)cc2n1O	-2	-1	0	nt	0
COc1ccc([C@@H]2[C@@H]3C(=O)N(C(C)(C)C)C(=O)[C@@H]3[C@]3(CC(C)C)C(=O)N(c4ccccc4)C(=O)N23)cc1	-15	81*	4	-3	nt
CC(C)(C)c1ccc(Cn2nnc3c(=O)[nH]c(C4CCN(C(=O)Cc5cccs5)CC4)nc32)cc1	nt	72*	nt	-18	0
CN1C(=O)c2cc(NC(=O)c3cccc(Cl)c3)ccc2OC[C@@H]2O[C@H](CC(=O)NC3CCCCC3)CC[C@@H]21	-1	57*[16.7 µM]	nt	4	nt
N#Cc1ccc(C23OCCN2CCn2c3c3ccccc3[n+]2[O-])cc1 (stereo not given)	17	17	48*	9	nt
C=CCNC(=S)N(C)[C@H]1C[C@H]2c3[nH]c4c(-c5ccccc5)cccc4c3CCN2C(=O)[C@H]1[C@H](C)O	2	-30	nt	nt	nt
CC(C)c1ccc2c(c1)[C@H]1OCC[C@H]1[C@@H](c1cccs1)N2	-18	59*	nt	nt	0
CO[C@H]1CN(C)C(=O)c2cc(NS(C)(=O)=O)ccc2OC[C@H](C)N(C(=O)C2CC2)C[C@@H]1C	-3	nt	-1	16	nt
COC(=O)C1=C(C)N(Cc2ccccc2)C(=S)N[C@H]1c1ccc(Br)cc1	-8	67*	0	-14	nt
COc1ccc(N2CCN(S(=O)(=O)c3ccc(-c4cc(C)no4)s3)CC2)cc1	86*	1	-3	-2	9
CC(=O)Nc1cccc(NC(=O)Nc2ccc(C)c(Cl)c2)c1	3	-19	-1	-3	-1
COc1ccc(C(=O)N=C2CCC(C#N)=C3c4cc(OC)c(OC)cc4CCN23)cc1	109*	2	nt	nt	-4
CC1=C(C(=O)OCc2ccccc2)C(c2cccnc2)c2c(n(C)c(=O)n(C)c2=O)N1 (stereo not given)	42*!	nt	3	-7	-2
C[C@H](CO)N1C[C@H](C)[C@H](CN(C)Cc2ccc(Cl)c(Cl)c2)Oc2ccc(NC(=O)Nc3ccc4c(c3)OCO4)cc2CC1=O	-14	17[16.7 µM]	2	-5	nt
CC(=O)c1cccc(S(=O)(=O)Nc2ccc3nc(C)sc3c2)c1	-38	50	-2	-2	0
C=CCn1c(SCC(=C)C)nc2c1c(=O)[nH]c(=O)n2C	31	-57	0	2	nt
OC[C@@H]1[C@@H](c2ccccc2)C2(CN(Cc3cccnc3)C2)N1Cc1ccncc1	14	nt	26*	8	nt
